# Assay results reported in PubChem BioAssay (NCI).
# This is part of a sample that, as a whole, favours compounds with a hit. Of some 83,000 tested, about 20% had one in any assay.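 Method: cells in 96-well plates; compound added at one concentration; 48 h incubation; percent growth measured; values under 10 scored active.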 Values without a mark were called inactive. Calls of active or inactive are those of the source.
# Columns and labels:
# Experiment in all cases: NCI-60 one-dose screen, 48 h (100 = growth as untreated, 0 = no growth, -100 = all killed)
# Details in all cases: 10 µM unless noted
# [1] = tested on: BT-549 breast
# [2] = tested on: MDA-MB-435 melanoma
# [3] = tested on: SW-620 colon
# [4] = tested on: MCF7 breast
# [5] = tested on: HCT-116 colon
# [6] = tested on: HCC-2998 colon
# [7] = tested on: KM12 colon
SMILES,growth [1],growth [2],growth [3],growth [4],growth [5],growth [6],growth [7]
CN(C)c1cccc2c(S(=O)(=O)N[C@H]3CC[C@H]4[C@@H]5CCc6cc(O)ccc6[C@H]5CC[C@]34C)cccc12,35.9%,-46.4% (active),24.8%,12.9%,13.1%,60.6%,18.5%
CC(=O)c1ccc2c3c(n(C)c2c1)CCCC3,96.5%,97.8%,110%,95.9%,99.1%,93.7%,112%
CCCCCCCCSc1ncnc2c1ncn2CO,84.6%,82.6%,93.8%,75.7%,66.8%,109%,88.2%
Cc1cc2c(cc1[N+](=O)[O-])NC(CNC(C)C)CC2 (stereo not given),102%,107%,111%,105%,96.2%,86.6%,107%
O=c1ccn(C2OC(CO)C(O)C2F)c(=O)[nH]1 (stereo not given),115%,107%,102%,104%,108%,97.8%,111%
ClC1=C(Cl)C(Cl)=C(Cl)C1=C/C=C/c1ccccc1,-12.6% (active),-28.5% (active),-55.2% (active),-19.6% (active),-98% (active),-93.3% (active),-77.8% (active)
Cc1c(C(N)=O)sc2c1C(=O)N(Cc1ccccc1)C1=NN=C(c3ccc(Cl)cc3)CN12,58.2%,66.3%,57.5%,37.8%,18.8%,40.9%,42.6%
Cc1nn(-c2ccc(Br)cc2)c2nc3c(nc12)C(=O)C(=O)c1ccccc1-3,94.7%,110%,93.5%,67.3%,86.3%,93%,103%
COc1cc(/C=C/C(=O)Nc2cccnc2Nc2cc(OC)c(OC)c(OC)c2)cc(OC)c1OC,96.7%,96.6%,99.1%,87.9%,88.6%,97%,103%
c1ccc(Nc2nnc(-c3cc(-c4cccnc4)n(-c4ccccc4)n3)s2)cc1,85.8%,80.7%,97.1%,95.7%,76.8%,72.5%,60.3%
C=C(C[C@](O)(C(=O)/C=C/c1ccc(Cl)cc1)C(=O)OC)c1ccccc1,79.5%,66.5%,30.3%,5.85% (active),34.9%,41.9%,15.3%
O=C(N1CCC(CN=c2cc3n(-c4ccc(Cl)cc4)c4ccccc4nc-3cc2Nc2ccc(Cl)cc2)CC1)N1CC1,-82.5% (active),-29.4% (active),-83% (active),-71.6% (active),-70.9% (active),-75.9% (active),-63.7% (active)
COc1cccc(/C=C2\COc3ccc(O)c(O)c3C2=O)c1OC,35.3%,9.09% (active),4.8% (active),16.7%,-48.4% (active),78.6%,12.9%
COc1ccc2nccc(/C=C/c3ccnc4ccc(OC)cc34)c2c1,189%,111%,104%,88.1%,102%,96.5%,99.5%
O=C1Cc2cc(CCN3CCN(CCOCCO)CC3)c(Cl)cc2N1Cc1ccc(-c2ccccc2-c2nn[nH]n2)cc1,87.3%,92.8%,95.9%,87.1%,87.8%,88.5%,85.2%
CCN(CC)c1ccc(N=Nc2cc(Cl)ccc2Cl)c(NC(=O)CCC(=O)O)c1,120%,115%,105%,93.2%,99.7%,107%,101%
Cc1nc(N)[nH]c(=O)c1C,45.1%,106%,125%,95%,101%,81.1%,122%
C=Cc1nn2c(CCC(=O)c3nc4ccccc4[nH]3)nnc2s1,95.4%,100%,102%,93.8%,98.5%,98%,97.7%

SMILES,growth [1],growth [2],growth [3],growth [4],growth [5],growth [6],growth [7]
CCSc1nnc2n(Cc3ccccc3)c(=O)c3c(C)c(C(N)=O)sc3n12,88.9%,105%,109%,96.8%,100%,101%,105%
Cn1cc(-c2csc(-c3c[nH]c4ncccc34)n2)c2cc(Br)cnc21,45.5%,33.8%,39.2%,35%,5.99% (active),64.2%,63.1%
O=C1N(C2CCCCC2)C(=O)N1C1CCCCC1,33.6%,57.4%,48.5%,42.9%,44.2%,49.3%,7.4% (active)
COc1cc(/C=C2\COc3ccc(O)cc3C2=O)cc(OC)c1,66.1%,20.1%,2.07% (active),8.22% (active),0.249% (active),109%,17.4%
COc1ccc(C2CC(c3ccc(OC)c(OC)c3)=NN2C(=O)c2cc(OC)c(OC)c(OC)c2)cc1 (stereo not given),27.6%,-26.6% (active),20.9%,27.6%,20.6%,61.1%,16.2%
CC[N+](C)(CC)CCCC(C)Nc1ccnc2cc(Cl)ccc12 (stereo not given),117%,108%,106%,96.4%,110%,119%,102%
CC(c1cc(Cl)ccc1O)c1cc(Cl)ccc1O,44.7%,-2.51% (active),30.6%,20.1%,15.2%,63%,31.8%
Cc1ccc(NC(=O)CSc2nnc3n(Cc4ccccc4)c(=O)c4c(C)c(C(N)=O)sc4n23)cc1,74.3%,31.5%,53.7%,44.8%,9.8% (active),34.3%,51.2%
CCN1CCN(c2cc(-c3cn[nH]c3-c3cc(C)cc(OC)c3)nc(-c3cccnc3)n2)CC1,92.9%,81.2%,82.6%,82.6%,38.4%,91.3%,50.6%
CCN(CC)CCCNCCCNc1cc(OC)cc2cccnc12,100%,103%,38.7%,-46.8% (active),86.5%,83.7%,78.8%
Fc1ccc(-c2nnc(/C=C/c3cn(-c4ccccc4)nc3-c3ccccc3)o2)cc1,86.6%,100%,86.6%,94%,57%,95%,102%
CCCCCCCC1(C)NC(=O)NC1=O (stereo not given),121%,123%,100%,97.6%,103%,140%,113%
C[N+]1(CCC[N+]2(C)C[C@@H]3[C@H](C2)[C@@H]2C=C[C@H]3C2)CCOCC1 (stereo not given in full),103%,113%,106%,107%,105%,112%,108%
N#CCCCCCn1c2ccccc2c2c3c(c4c5ccccc5[nH]c4c21)C(=O)N(O)C3=O,16.1%,14.3%,12.5%,6.24% (active),-33.3% (active),1.36% (active),4.16% (active)
Cc1cc(NC(=O)c2ccc(N)cc2)ccc1N=Nc1ccc2c(O)c(N=Nc3ccc(Cl)c(S(=O)(=O)O)c3)c(S(=O)(=O)O)cc2c1,102%,95.5%,92.6%,80.1%,71.5%,73.1%,90%
O=[N+]([O-])c1cnc(Sc2ccncn2)c([N+](=O)[O-])c1,111%,91.1%,26.4%,56.1%,-59% (active),102%,107%
COc1ccc2nc3cc(Cl)ccc3c(Nc3cc(C(C)C)c(O)cc3C)c2c1,57%,30.8%,21.8%,15.5%,1.48% (active),37.5%,8.35% (active)
